SW480 rerep: A quantitative high throughput screen for small molecules that induce DNA re-replication in SW480 colon adenocarcinoma cells; 1.8% of 340,000 active; AID 624297, 2012; Potency, µM (series often up to 46.1 µM), hits mostly activators; SW480 DNA re-replication, Hoechst DNA content imaging, 48 h; also: nearly all actives have a fitted effect of over 55% in size
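Compounds, transferred as 23 nL by pin tool, were incubated with cells for 48 hr; DNA content per nucleus was then quantified by Hoechst staining and fluorescence plate imaging.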
VP16 counter: VP16 counterscreen qHTS for inhibitors of ROR gamma transcriptional activity; Potency, µM (titrated, usually from 53.6 µM), usual class: inhibitors; Drosophila S2 Gal4-VP16 UAS-luciferase, luminescence, 20 h; 3.5% of 310,000 active;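 also: Gal4-VP16 expression switched on by copper sulfate through the metallothionein promoter; nearly all actives have a fitted effect of over 50% in size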
RORg inh: qHTS for inhibitors of ROR gamma transcriptional activity. Drosophila S2 Gal4-RORgamma UAS-luciferase reporter, 20 h. Nuclear receptor ROR-gamma (Mus musculus), P51450. 5.4% of 310,000 active. Potency, µM (series often up to 53.6 µM), most hits filed as inhibitors. AID 2551, 2010; also: nearly all actives have a fitted effect of over 60% in size
Target sequence (P51450 whole entry, looked up, the tested form may be a part): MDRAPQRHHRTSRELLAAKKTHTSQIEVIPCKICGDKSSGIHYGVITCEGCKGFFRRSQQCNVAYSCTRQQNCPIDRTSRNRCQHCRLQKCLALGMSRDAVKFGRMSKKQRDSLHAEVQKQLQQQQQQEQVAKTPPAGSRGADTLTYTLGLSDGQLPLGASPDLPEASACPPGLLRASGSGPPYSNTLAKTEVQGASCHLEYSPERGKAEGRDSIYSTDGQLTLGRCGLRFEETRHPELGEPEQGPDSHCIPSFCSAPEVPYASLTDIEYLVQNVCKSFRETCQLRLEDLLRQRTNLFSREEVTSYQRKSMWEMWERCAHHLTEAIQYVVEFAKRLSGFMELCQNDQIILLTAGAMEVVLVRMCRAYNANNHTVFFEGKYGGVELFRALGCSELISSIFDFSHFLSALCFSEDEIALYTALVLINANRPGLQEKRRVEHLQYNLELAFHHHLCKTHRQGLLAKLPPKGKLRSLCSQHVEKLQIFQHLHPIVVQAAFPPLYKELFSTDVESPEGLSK
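A Gal4/UAS one-hybrid system in insect cells: metallothionein-promoter Gal4–ROR gamma fusion plus Photinus luciferase reporter. Copper sulfate 700 uM final, 20 hr ambient incubation, luminescent detection after 10 min with reagent.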
MCF10A rerep: A quantitative high throughput screen for small molecules that induce DNA re-replication in MCF 10a normal breast cells | MCF 10A DNA re-replication, Hoechst nuclear intensity, 48 h | Potency, µM (highest dose often 46.1 µM), most hits filed as activators | 2.9% of 350,000 active | AID 624296, 2012; also: nearly all actives have a fitted effect of over 50% in size
IL-1B inflam inh: qHTS for Inhibitors of Inflammasome Signaling: IL-1-beta AlphaLISA Primary Screen; THP-1 LPS/ATP IL-1B secretion, AlphaLISA, 16 h; stronger effect = lower value; activity change, % at 57.5 µM; 4.7% of 360,000 active; AID 743279, 2014; in the data active = activity change below about -50%; inconclusive = mostly about -30% to -49%
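Secreted IL-1B measured by AlphaLISA bead assay after 16 h compound exposure of THP-1 cells; compounds (final up to 57.5 uM) added 1 h before LPS (250 ng/mL) and ATP (1.25 mM) stimulation; lower signal means less secretion.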
Large screens that a line does not name were inactive; ! = not confirmed by another sample. A selection: hits, their analogues and other compounds. The true share with any hit is near 11%. Unless noted, calls follow the shape of the dose curve; as a rule, active = well fitted curve in the direction sought with a large enough effect; inconclusive = small, poorly fitted or top-dose-only effect, or another doubt; inactive = no such curve, though single readings can be large; an effect the other way counts as inactive or inconclusive.

CC(=O)SC(C[N+](=O)[O-])c1cn(C(C)=O)c2ccccc12 (stereo unspecified)	SW480 rerep inconclusive, VP16 counter inconclusive, RORg inh 11.2µM, MCF10A rerep inconclusive, IL-1B inflam inh -81.8
COc1ccc(CNC(=O)CCSc2nc(-c3ccc4c(c3)OCO4)cc(C(F)(F)F)n2)cc1	SW480 rerep inconclusive, VP16 counter inconclusive, RORg inh inconclusive, MCF10A rerep 21µM
CCCNC(=O)C1(C)CCN(C(=O)c2ccc(OC)cc2OC)C1 (stereo unspecified)	none (no result: SW480 rerep, VP16 counter, RORg inh, MCF10A rerep)
O=C1C(O)=C(O)C(=O)c2ccccc21	SW480 rerep inconclusive, MCF10A rerep inconclusive (no result: VP16 counter, RORg inh)
CC(C)(C)c1ccc(Cn2c(=O)cnc3ccccc32)cc1	SW480 rerep inconclusive, VP16 counter inconclusive, RORg inh 22µM, MCF10A rerep 15µM
O=C(NC(=S)NCCN1CCOCC1)c1ccc(Cl)cc1Cl	VP16 counter inconclusive, RORg inh 3.98µM
Cc1cc(Cl)ccc1NC(=S)NCC(C)C	VP16 counter 7.1µM, RORg inh 4.5µM
C=C(C(=O)c1ccccc1)C(C)CC(=O)c1ccccc1 (stereo unspecified)	SW480 rerep 21µM, VP16 counter 18µM, RORg inh inconclusive, MCF10A rerep inconclusive, IL-1B inflam inh -106
CCNC(=O)C1(C)CCN1C(=O)CCc1cccc(Cl)c1 (stereo unspecified)	none (no result: SW480 rerep, VP16 counter, RORg inh, MCF10A rerep)
O=C(Nc1cccc(C(=O)Nc2ccc(Cl)cn2)c1)c1ccccc1	IL-1B inflam inh inconclusive
CC(CCc1ccc(O)cc1)NC(c1ccccc1)c1ccc(Cl)cc1 (stereo unspecified)	SW480 rerep inconclusive, VP16 counter inconclusive, RORg inh inconclusive, MCF10A rerep 16µM, IL-1B inflam inh -100
CC(C)(C)NC(=O)C(C1CC1)n1c(-c2ccccc2)nc2ccccc21 (stereo unspecified)	none (no result: SW480 rerep, VP16 counter, RORg inh, MCF10A rerep)
COc1ccc(CCNCc2csc3nc4ccccc4n23)cc1OC	SW480 rerep inconclusive, VP16 counter 6.3µM
O=C(Nc1nc2ccccc2[nH]1)c1cccc(F)c1	SW480 rerep 21µM, VP16 counter 7.1µM, RORg inh 5.6µM, MCF10A rerep inconclusive
Cc1nc2ccccc2c(=O)n1/N=C/c1ccccc1	VP16 counter inconclusive
c1cc(Nc2ncnc3sc4c(c23)CCC4)ccn1	none
Cc1nc(N2CCNCC2)c2c3c(sc2n1)CCCC3	none
COCCNc1ncnc2ccc(-c3ccc(N(C)C)cc3)cc12	RORg inh inconclusive (no result: SW480 rerep, MCF10A rerep, IL-1B inflam inh)
Cc1ccc(C(=O)N[C@H](C(=O)NC2CCCCCCC2)C(C)C)cc1	none (no result: VP16 counter, RORg inh)
Cc1ccc(S(=O)(=O)N/N=C/c2ccccc2O)cc1[N+](=O)[O-]	none
Cc1cc(C)c(C#N)c(SCC(=O)C2CC2)n1	SW480 rerep 21µM, MCF10A rerep inconclusive
COc1cccc(/C=N/NC(N)=S)c1OCc1ccccc1Cl	VP16 counter 4µM, RORg inh 3.2µM, MCF10A rerep inconclusive
Fc1ccccc1COc1ccc(Br)cc1CNCc1ccncc1	SW480 rerep inconclusive, VP16 counter inconclusive, RORg inh inconclusive, MCF10A rerep inconclusive
Cc1ccc2ccc(C(Nc3ccccc3)c3ccccc3)c(O)c2n1 (stereo unspecified)	none (no result: SW480 rerep, VP16 counter, RORg inh, MCF10A rerep)
CC(=O)N(C1=C(N)C(=O)c2ccccc2C1=O)C(C)C	SW480 rerep inconclusive, RORg inh 11µM
COc1ccc(NC(=O)CN(c2ccc(OC)cc2)S(=O)(=O)c2ccc(OC)c(OC)c2)cc1	SW480 rerep inconclusive, MCF10A rerep inconclusive
CCOC(=O)OCC1OC(C#Cc2ccc(C)cc2C)C=CC1OC(=O)OCC (stereo unspecified)	none (no result: SW480 rerep, MCF10A rerep, IL-1B inflam inh)
CCN(CC)CCCNC(=O)c1cc(Sc2nnc(C)s2)nc2ccccc12	VP16 counter inconclusive, MCF10A rerep inconclusive, IL-1B inflam inh -75
O=S(=O)(c1ccc(Cl)cc1)N1c2ccccc2Oc2nc3ccccc3nc21	MCF10A rerep 14.6µM
O=C1[C@H](Cc2ccccc2)NCCCC[C@@H](c2ccc(Cl)cc2)N1Cc1ccccc1	IL-1B inflam inh -53.1 (no result: VP16 counter, RORg inh)
COCCNc1ncnc2c1ncn2[C@H]1CN(CCc2ccccc2)C[C@@H](CO)O1	none (no result: SW480 rerep, VP16 counter, RORg inh, MCF10A rerep)
Cc1ccccc1OCc1nnc(SCCN2CCCC2)n1-c1ccccc1	VP16 counter inconclusive, RORg inh 11µM
COc1ccccc1-c1nccc(-n2ccnc2)n1	none (no result: SW480 rerep, MCF10A rerep, IL-1B inflam inh)
CCC[n+]1c(C)sc2c3c(ccc21)CCCC3	MCF10A rerep inconclusive, IL-1B inflam inh -96.8
CCCCN1C(=O)C(=O)NC[C@@H]1CC1CCCCC1	none (no result: SW480 rerep, VP16 counter, RORg inh, MCF10A rerep)
N#Cc1c(NC(=O)/C=C/C(=O)O)sc2c1CCN(Cc1ccccc1)C2	MCF10A rerep inconclusive
CCN(c1ccccc1)S(=O)(=O)c1ccc(OC)c(NC(=O)C2CC(=O)N(Cc3ccccc3)C2)c1 (stereo unspecified)	RORg inh inconclusive, IL-1B inflam inh -54
O=C(Nc1nc2ccccc2[nH]1)C1CCCO1 (stereo unspecified)	MCF10A rerep inconclusive
O=C(O)c1ccc(N2C(=O)c3ccccc3C2=O)cc1[N+](=O)[O-]	none (no result: SW480 rerep, VP16 counter, RORg inh, MCF10A rerep)
CCNc1ncc2nc(-c3ccc(OC)cc3)c(=O)n(CCOC)c2n1	none (no result: SW480 rerep, MCF10A rerep, IL-1B inflam inh)
O=C(NCCc1ccccc1C(F)(F)F)c1cc(COc2ccccc2)on1	none (no result: SW480 rerep, VP16 counter, RORg inh, MCF10A rerep)
O=C(C1CC1)N1N=C(c2ccccc2)CC1(O)C(F)(F)C(F)(F)F (stereo unspecified)	VP16 counter inconclusive, RORg inh 11µM
Oc1c(C(Nc2ccccn2)c2ccccn2)ccc2cccnc12 (stereo unspecified)	SW480 rerep inconclusive, VP16 counter 2.2µM, RORg inh 1.1µM, MCF10A rerep inconclusive
O=C(CC1c2cc(F)ccc2C=C(c2ccsc2)N1c1ccc(C#CCCO)cc1)c1ccco1 (stereo unspecified)	none (no result: SW480 rerep, VP16 counter, RORg inh, MCF10A rerep)
O=C(Nc1ccon1)c1ccc(Cl)c(S(=O)(=O)N2CCCCC2)c1	VP16 counter 2.2µM, RORg inh 1.4µM
C=CCn1c(N)c(C(=O)OCCC)c2nc3ccccc3nc21	none
NCCNCCN	none (no result: SW480 rerep, MCF10A rerep, IL-1B inflam inh)

Bioassay records (PubChem BioAssay)
